From the supplement of paper PMC3334620
Whole data set: some 33,000 sequences, median “E-score (-0.5 to 0.5)” near -0.017, cut for the highest 2% near 0.3. The list comes from a sample in which the highest values are over-represented; it also holds similar and randomly drawn sequences.

biological target: T1, Sut1 (UniProt P53032); assay: PBM E-score (8-mer binding enrichment) (E-score (-0.5 to 0.5)); higher = stronger / more preferred TF binding; conditions: protein concentration: 200 nM; construct: GST-full length
T1 sequence: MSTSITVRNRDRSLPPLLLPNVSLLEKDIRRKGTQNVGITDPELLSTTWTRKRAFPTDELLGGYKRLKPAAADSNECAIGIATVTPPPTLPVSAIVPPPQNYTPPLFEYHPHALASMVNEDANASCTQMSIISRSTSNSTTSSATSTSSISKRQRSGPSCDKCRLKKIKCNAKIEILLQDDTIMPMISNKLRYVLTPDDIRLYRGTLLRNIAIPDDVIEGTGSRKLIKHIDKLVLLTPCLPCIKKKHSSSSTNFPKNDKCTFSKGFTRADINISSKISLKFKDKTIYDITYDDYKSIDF
In short: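 Yeast transcription factors carrying a GST tag, as full-length proteins or DNA-binding domains, were produced by PURExpress in vitro transcription/translation. About 100-200 nM protein was applied to universal all-10-mer Agilent arrays, double-stranded by primer extension on fresh or once-stripped slides. Bound protein was detected with fluorescent anti-GST, and scans were normalised with masliner. The Universal PBM Analysis Suite gave each ungapped eight-base word, pooled with its reverse complement, an E-score, a modified Wilcoxon-Mann-Whitney statistic.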

Sequence	PBM E-score
CACTCGGA	0.266
CACTCTGA	-0.165
TTCGCAAA	0.303
ATTTAATA	0.265
AGTAATTG	0.0745
CAAATCGG	0.0756
CCCGTAGA	-0.245
ACCTGTTC	-0.081
GCGGAGAA	0.279
CGGAAATC	0.212
GGGATACA	-0.064
GACGCTAC	-0.101
CGTAAGAC	-0.071
GCGTCCGA	-0.09
GAACCGGA	0.32
ACAGGAGA	-0.137
TTATCCAA	0.3
GCGGAGCA	0.152
CCGGGCCG	0.155
GACAACGA	0.104
ATCTCCCA	-0.155
GCACCGGC	-0.0791
AATCCGTG	-0.153
ACATCAAT	0.201
AAATGTAT	0.304

Sequence	PBM E-score
TCGAACAA	0.102
CGGGACTC	0.0911
ACGGTATA	-0.115
AGGACTCA	-0.114
CATGTGAC	-0.0811
CACCGTTA	0.0406
TCACCGAA	0.155
CTCTGGTC	-0.00832
GAGTCCAC	-0.108
GAGCTAAA	0.106
ACCTCTAG	-0.0682
AATTGCGT	0.134
ACCGGAAC	0.29
ACGCCGCT	-0.0911
GCCAAGCC	-0.0191
ATGGACTA	-0.0502
CAGACGAC	-0.213
ATTATTCA	0.289
TCGACAAA	0.213
CACCCGGA	0.251
AAATGATA	0.337
GATGAAGC	-0.0232
AGAAACCT	0.149
AATAGCTC	-0.207
AGTCCTAT	0.0983

Sequence	PBM E-score
ACCGTAGA	0.0336
ATTCTCCC	-0.0729
ATACTATC	0.202
GGAGCGTA	0.0804
AATAATAC	0.202
GGGAGTGA	-0.0284
CCGCGACC	-0.177
AGTGCTCA	-0.105
CTTATTTC	0.207
ATCTCCCG	-0.0416
CTCCGGCA	0.423
ACTCGGCG	0.0415
GGTAATAA	0.188
AAATTTAG	0.254
AATATTAG	0.192
AACCCCGA	0.447
TATTCGCA	0.0506
CTCCGATA	0.432
AAGAAATT	0.313
AGACTTCA	-0.0862
CGTTCGGA	0.385
AAAATTAT	0.351
GAATTCGA	0.0801
ACCATGAG	-0.166
AATAAATT	0.237

Sequence	PBM E-score
CAGTCGAG	-0.103
TACACCCA	0.036
TAATGATA	0.317
CAGCCTAC	-0.0545
CTCGCCTA	-0.0978
ATATAAAC	0.227
CAGTATTA	0.0764
CATTCTCC	0.118
AATTATAT	0.212
AGGCTGAC	-0.245
CCGGAGGC	0.156
AGATTGAG	0.0927
CATCGGAG	0.435
GGCTCATA	-0.0389
GTCGGATA	0.143
ATACATTA	0.234
GACACGGA	0.296
GAAACAAC	0.107
CACCCCTC	-0.352
ACACTCCG	0.438
ATCAACTC	-0.0768
AGTCCGAC	0.477
TCTAGCCA	-0.0636
ACCGGTAA	-0.0335
CGGAGACG	0.204

Sequence	PBM E-score
ATTCCAAG	0.0681
CCAACGGA	0.207
CTCCGTAC	0.331
CAAGAGAA	0.0231
CTCCGGAG	0.487
GAAGTCTA	0.0111
AGTATATA	0.395
GCTCCCCC	-0.444
GAAACAAA	0.321
CGCAGCTA	-0.0718
ATCTCCGA	0.477
AGATTAAA	0.324
TTACGGAA	0.198
GGCCGGTA	0.0132
ACCGAACA	0.121
CGAACTCC	0.391
GGCCCGGA	0.305
AAAAGCAA	0.242
ATTGAAAT	0.311
TACGGACA	0.282
ACGGACTG	0.22
GATAAATC	0.26
ACATACTA	0.15
CTGCCCAG	-0.222
CTCACAGC	-0.051

Sequence	PBM E-score
CGAGTATA	0.0489
CATATGCG	-0.0808
GGCTGTAC	-0.0774
TCCTTCCA	-0.243
ATTTTCGC	0.0665
AGAGTCCG	0.449
AGGAGATA	-0.155
GACTCCAA	-0.0971
ATACGGAA	0.348
GACCGGAA	0.179
CTAATAAA	0.197
ATAGCCCC	-0.325
CCCCCGAA	-0.0826
CGCCGTTC	-0.157
ACGGAATC	0.252
ATCTCTCC	-0.0902
AAGTCTGA	-0.193
ACGGAACA	0.229
ACGGTCTA	-0.0922
CAACGCAA	0.111
GGCACTCA	-0.374
AGGTCCGG	0.461
ACTCCACT	-0.144
CATATGTC	-0.0849
AGCCGGTC	-0.166

Sequence	PBM E-score
CTTCCATA	0.00613
ATTAAATA	0.315
AGCTCTAC	-0.325
AACAATAA	0.192
ATTCATGA	-0.0184
CCGGAACC	0.185
AAAACTAA	0.353
ATCGGCGC	-0.0591
AGGAGAAG	-0.165
CCGATTGC	0.109
CAAACTTA	0.196
TAAGATCA	0.0673
TATAACAA	0.319
TAAAGAAA	0.301
ACCGGAGA	0.43
ATATGCAG	-0.134
AGTTAGCC	0.177
ACCACTCA	-0.156
AATATAGT	0.244
GGGGGCAA	-0.211
CACTCACG	-0.0637
CGGTTTAC	0.00822
GGGCGTGA	-0.182
AGTTCGGC	0.126
